Screening data from PubChem.
CFTR F508del cor = CFTR F508del correction in bronchial cells; activity (quench increase), % at 7.58 µM; CFBE cells, YFP halide quenching; stimulated with forskolin plus potentiator P3; % fluorescence drop versus neutral controls; AID 720511; hit rate 0.36% among 350,000;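 active = mean added fluorescence quench of at least 8% versus neutral control, with both replicates also reaching 8%; inconclusive = only one of the mean or replicate conditions met; inactive = mean below 8% and not both replicates reaching 8%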;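 note: cells transiently co-express mutant CFTR-F508del with the halide-sensitive YFP; corrector assay measuring rescue of mutant channel to the surface after 24 h compound exposure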
FGF22 binding = shifts melting point of recombinant human FGF22; Q9HCT0; hit rate 1.5% among 340,000; activity (Tm shift, normalised), % at 9.99 µM; recombinant FGF22 thermal shift, SYPRO orange fluorescence; percent of sucrose octasulfate shift, DMSO zero; AID 651658;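 active = mean Tm shift, scaled 0 neutral to 100 positive control, at about 1.3% or above, every replicate too, limit read from the data; inconclusive = no clear call, values can overlap the other calls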
Target sequence (Q9HCT0 whole entry, looked up): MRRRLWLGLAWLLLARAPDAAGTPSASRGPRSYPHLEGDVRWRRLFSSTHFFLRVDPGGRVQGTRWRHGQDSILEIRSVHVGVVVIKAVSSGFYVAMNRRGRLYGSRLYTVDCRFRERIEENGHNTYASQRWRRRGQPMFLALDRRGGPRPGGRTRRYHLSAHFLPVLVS
Vif imaging = inhibitors of HIV Vif | HEK293T cells, Vif self-association by quenched fluorescence, imaging, 24 h | inhibition, % at 7.49 µM | hit rate 0.35% among 340,000 | AID 602346; in the data active = inhibition above about 50%, passing the limit was not always enough; inconclusive = no clear call, values can overlap the other calls; inactive = below about 31%
An asterisk follows results filed as active; ? = inconclusive; . = not tested or not shown. Sampled rows, rich in hits. Any-hit rate of the full collection: about 1.7%.

SMILES	CFTR F508del cor	FGF22 binding	Vif imaging
O=C(NNC(=O)c1cc2ccccc2oc1=O)c1ccccc1	3	0	79*
O=C(c1cc(COc2cccc3cccnc23)on1)N1CCC[C@H]1CO	-3	0	51*
COC(=O)c1cc(Cl)c(NC(=O)/C=C/c2ccc(Cl)cc2Cl)cc1OC	.	.	-1
CCC(=O)N1C[C@@H](C)[C@H](OC)CN(C)C(=O)c2cc(NC(=O)c3cnccn3)ccc2OC[C@@H]1C	-3	0	.
C[C@@H]1CCCCO[C@@H](CN(C)C(=O)c2ccncc2)[C@H](C)CN([C@@H](C)CO)C(=O)c2cc(NC(=O)C3CCCCC3)ccc2O1	0	.	.
C[C@H](CO)N1C[C@H](C)[C@@H](CN(C)C(=O)c2ccccc2F)Oc2cc(-c3ccccc3)ccc2S1(=O)=O	-3	.	.
C[C@H](CO)N1C[C@H](C)[C@H](CN(C)C(=O)NC2CCCCC2)Oc2ccc(NC(=O)C3CC3)cc2CC1=O	2	0	.
Cc1cc([N+](=O)[O-])ccc1N1C(=O)c2ccc(C(=O)Nc3ccccc3C(=O)O)cc2C1=O	0	1.6*	-16
CC(=O)Nc1ccc2c(COC(=O)CC3Sc4ccccc4NC3=O)cc(=O)oc2c1 (configuration not stated)	-1	43*	-3
COc1ccc(NC(=O)N(C)C[C@H]2Oc3ccc(NC(=O)CCC(F)(F)F)cc3C(=O)N([C@@H](C)CO)C[C@@H]2C)cc1	-1	0	.
O=C(O)CCn1ncc2ccccc2c1=O	0	43*	-9
CCC1(CC)N([O-])C(C)=C(c2ccccc2)[N+]1=O	.	.	2
C[C@H](CO)N1C[C@H](C)[C@H](CN(C)C(=O)Nc2cccc(Oc3ccccn3)c2)OCc2cn(nn2)CCCC1=O	1	.	.
C[C@@H]1CCCCO[C@H](CN(C)Cc2ccc(C(=O)O)cc2)[C@H](C)CN([C@@H](C)CO)C(=O)c2cc(NS(=O)(=O)c3cn(C)cn3)ccc2O1	1	1.3*	.
CN1C(=O)c2cc(NC(=O)C3CCOCC3)ccc2OC[C@H]2O[C@@H](CC(=O)NC3CCCC3)CC[C@@H]21	2	0	.
CO[C@H]1CN(C)C(=O)c2ccc(NC(=O)C3CCCC3)cc2OC[C@@H](C)N(C)C[C@H]1C	1	0	.
COc1ccccc1CNC(=O)C[C@H]1C[C@H]2c3cc(NC(=O)c4cccnc4)ccc3O[C@H]2[C@@H](CO)O1	-3	0	.
Cc1ccc(NC(=O)c2cc(S(=O)(=O)N3CCCCC3)ccc2N2CCOCC2)cc1S(=O)(=O)N(C)C	-1	0	52*
CC1=C(C(=O)OC(C)C)C(c2cn(-c3ccccc3)nc2-c2cccs2)NC(=O)N1 (configuration not stated)	1	44*	-19
Cc1cc2nc(C3CCN(C(=S)NCC(C)C)CC3)[nH]c2cc1C	1	1.9*	5
O=C(C[C@@H]1C=C[C@H](NC(=O)CCN2CCCCC2)[C@@H](CO)O1)NCc1ccc(Cl)c(Cl)c1	1	0	.
CCN(C[C@@H]1N[C@H](CO)[C@@H]1c1ccccc1)C(=O)c1ccccc1	1	0	.
C[C@H](CO)N1C[C@H](C)[C@@H](CN(C)Cc2ccc(Cl)c(Cl)c2)Oc2ccc(NC(=O)CCN3CCOCC3)cc2CC1=O	0	0	.
O=Nc1c(-c2ccccc2)cc2ccccn12	-2	43*	-5
Cc1cc(C)nc(NC(=O)NC(=O)c2ccccc2)n1	-4	0	-6
SMILES	CFTR F508del cor	FGF22 binding	Vif imaging
CNC[C@@H]1Oc2ccc(NC(=O)Nc3ccc(C(F)(F)F)cc3)cc2CC(=O)N([C@H](C)CO)C[C@@H]1C	-5	-1	.
C[C@H]1CN([C@@H](C)CO)C(=O)Cc2cc(NS(=O)(=O)c3cn(C)cn3)ccc2O[C@@H]1CN(C)C(=O)NC1CCCCC1	1	0	.
COCCNC(=O)C1CCCN(C(=O)c2ccc3sccc3c2)CC1 (configuration not stated)	8.5*	0	-1
CN(C(=O)CSc1n[nH]c(N)n1)C1CCCCC1	1	0	-6
C[C@@H](O)C#Cc1cnc2c(c1)C(=O)N([C@@H](C)CO)C[C@H](C)[C@@H](CN(C)C(=O)c1ccccc1)O2	4	0	.
Cc1nc2cc(NC(=O)C3COc4ccccc4O3)ccc2s1 (configuration not stated)	0	43*	27
CC(C)C(=O)N=C1SC2CS(=O)(=O)CC2N1Cc1ccc(Cl)cc1 (configuration not stated)	1	0	3
Cc1noc(C)c1S(=O)(=O)N(C)C[C@@H]1OCc2cn(nn2)CCCC(=O)N([C@H](C)CO)C[C@@H]1C	-1	1	.
COc1ccc(C(=O)Nc2ccc(N3CCN(C(=O)C(C)C)CC3)cc2)cc1[N+](=O)[O-]	.	.	64*
Cc1cccc(NC(=S)NNC(=O)c2ccc(O)cc2O)c1C	4	2.3*	-23
O=C(/C=C/c1ccccc1)Nc1ncn[nH]1	5	0	59*
COc1ccc(-c2cc(C(F)F)n3ncc(C(=O)Nc4cc(C)on4)c3n2)cc1	-3	43*	2
COc1ccc(NC(=O)Nc2ccc3c(c2)C(=O)N([C@H](C)CO)C[C@H](C)[C@H](CN(C)S(C)(=O)=O)OCCCC[C@H](C)O3)cc1	4	-1	.
C[C@H](CO)N1C[C@H](C)[C@H](CN(C)S(=O)(=O)c2ccc(F)cc2)Oc2ccc(NC(=O)Cn3cnnn3)cc2CC1=O	-2	0	.
CCN(CCn1cccn1)C(=O)CC1C(=O)NCCN1Cc1cc(OC)cc(OC)c1 (configuration not stated)	2	44*	2
Cc1ccc(S(=O)(=O)Nc2ccc3c(c2)C(=O)N([C@@H](C)CO)C[C@@H](C)[C@H](CN(C)C)O3)cc1	-3	0	.
Cc1ccc(S(=O)(=O)N[C@@H]2CC[C@@H](CC(=O)NCCN3CCCCC3)O[C@@H]2CO)cc1	2	0	.
COC(=O)C1=C(C)NC(=O)NC1c1cn(-c2ccccc2)nc1-c1cccs1 (configuration not stated)	.	.	-14
COc1ccc(/C=N/NC(=S)Nc2ccccc2)cc1	-3	45*	11
CO[C@H]1CN(C)C(=O)c2cc(NC(=O)Cc3ccccc3)ccc2OC[C@H](C)N(C(=O)c2ccccc2F)C[C@@H]1C	-1	0	.
O=c1c2ccc([N+](=O)[O-])cc2ncn1CCOc1ccc(Cl)cc1	1	0	-8
O=C(Cc1ccccn1)NCC[C@@H]1CC[C@H](NC(=O)Nc2ccc(C(F)(F)F)cc2)[C@@H](CO)O1	14*	0	.
CN1CCN(C(=O)C[C@@H]2CC[C@@H](NC(=O)Cc3ccccn3)[C@@H](CO)O2)CC1	1	0	.
O=C(C1CCCC1)N1[C@H](CO)[C@@H]2c3ccccc3N(S(=O)(=O)c3ccc(F)cc3)C[C@@H]21	1	0	.
COC(=O)N1C(=O)[C@](c2ccc(Cl)cc2)(C(C)C)N1C(=O)OC	0	0	51*
SMILES	CFTR F508del cor	FGF22 binding	Vif imaging
CCNC(=O)C[C@@H]1C=C[C@H](NC(=O)C2CCOCC2)[C@H](CO)O1	2	0	.
COc1ccc(C(=O)Nc2cc(OC)ccc2OC)cc1	.	.	0
Cc1ccc(C2=NNC(c3cccc(F)c3)S2)cc1 (configuration not stated)	3	43	17
C[C@H](NC(=O)C[C@H]1C[C@@H]2c3cc(NC(=O)Cc4ccncc4)ccc3O[C@@H]2[C@@H](CO)O1)c1ccccc1	-3	0	.
CCCn1c(C)cc(C(=O)COc2ncnc3sccc23)c1C	0	0	1
O=S(=O)(N=C1C=CC(=NS(=O)(=O)c2ccccc2)c2ccccc21)c1ccccc1	-2	0	3
CC(=O)N1CCc2c(sc(NC(=O)c3ccc4c(c3)OCCO4)c2C#N)C1	10*	0	12
Cn1cc(CN2CCN(CCO)CC2)c(-c2ccc(Oc3ccccc3)cc2)n1	0	43*	-5
